# Measured values published in publication PMC4336329 (PLoS ONE, 2015).
# Out of some 310,000 compounds screened, about 2,200 (0.71%) showed an effect of 50% or more. Effects have a minus sign here. The full list was thinned out, with strong results kept by preference.
# Target: human ether-à-go-go-related gene (hERG) potassium channel (human, UniProt Q12809)
# Experiment: primary screen, population patch clamp on CHO cells stably expressing hERG; higher = less effect of the substance
# human ether-à-go-go-related gene (hERG) potassium channel, sequence (Q12809 whole entry, looked up): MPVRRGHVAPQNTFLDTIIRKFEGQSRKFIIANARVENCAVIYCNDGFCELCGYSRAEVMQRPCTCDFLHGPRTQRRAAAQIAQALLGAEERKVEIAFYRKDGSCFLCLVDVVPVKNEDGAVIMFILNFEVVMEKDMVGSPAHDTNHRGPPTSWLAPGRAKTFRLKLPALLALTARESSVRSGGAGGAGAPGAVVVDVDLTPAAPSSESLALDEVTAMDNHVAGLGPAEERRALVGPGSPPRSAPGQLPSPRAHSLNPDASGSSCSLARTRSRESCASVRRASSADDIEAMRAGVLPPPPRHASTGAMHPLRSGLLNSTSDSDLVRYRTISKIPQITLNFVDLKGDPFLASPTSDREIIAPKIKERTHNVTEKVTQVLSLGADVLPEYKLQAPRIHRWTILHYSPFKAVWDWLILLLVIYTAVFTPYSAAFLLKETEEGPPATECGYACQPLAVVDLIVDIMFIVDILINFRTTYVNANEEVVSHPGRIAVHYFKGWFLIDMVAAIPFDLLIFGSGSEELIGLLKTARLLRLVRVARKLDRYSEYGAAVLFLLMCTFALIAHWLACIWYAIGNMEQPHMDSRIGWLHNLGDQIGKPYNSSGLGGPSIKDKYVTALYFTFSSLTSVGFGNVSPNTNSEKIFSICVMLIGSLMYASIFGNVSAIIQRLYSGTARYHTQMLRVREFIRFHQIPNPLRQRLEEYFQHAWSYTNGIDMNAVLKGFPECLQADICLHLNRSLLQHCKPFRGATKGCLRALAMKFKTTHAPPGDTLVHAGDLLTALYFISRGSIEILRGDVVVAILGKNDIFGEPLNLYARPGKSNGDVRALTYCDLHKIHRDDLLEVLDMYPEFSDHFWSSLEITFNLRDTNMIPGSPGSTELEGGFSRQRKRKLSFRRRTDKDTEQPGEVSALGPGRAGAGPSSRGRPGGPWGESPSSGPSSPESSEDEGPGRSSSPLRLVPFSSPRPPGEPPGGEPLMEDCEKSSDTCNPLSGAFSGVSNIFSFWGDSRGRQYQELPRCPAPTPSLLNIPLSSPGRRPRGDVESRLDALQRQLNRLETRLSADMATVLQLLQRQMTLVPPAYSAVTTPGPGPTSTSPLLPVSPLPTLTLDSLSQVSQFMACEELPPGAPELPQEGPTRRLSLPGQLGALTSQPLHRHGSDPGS
row,Structure (SMILES),"hERG current change (%, negative = inhibition) at 1uM [%]"
1,CCN(CC)CCCN1C(=O)CSC1c1ccc2c(c1)OCO2.Cl (stereo not drawn),-15.9
2,CCOC(=O)C1(CCOc2ccccc2)CCN(Cc2ccc(C)s2)CC1,-65.4
3,CC(C)n1cnc2c(NCc3ccccc3)nc(NCc3ccccc3)nc21,10.4
4,O=C1CC2(CCN(C(=O)c3c(F)cccc3Cl)CC2)Oc2ccccc21,-4.7
5,O=C(COc1ccc2c3c(c(=O)oc2c1)CCCC3)N1C[C@H]2C[C@@H](C1)c1cccc(=O)n1C2,-6
6,CCCCc1cc(=O)oc2cc(C)cc(OCC(=O)NCc3ccncc3)c12,-73.8
7,O=C(CCc1nnc(CCc2ccccc2)o1)NC(c1cccnc1)C(F)(F)F (stereo not drawn),-0.569
8,Cc1ccccc1Nc1nc(-c2sc(NC(=O)c3ccccc3)nc2C)cs1,7.9
9,CCOC(=O)c1sc(=S)n(-c2cc(OC)ccc2OC)c1N,6.58
10,CCC(=O)N1CCN(c2ccc(NC(=O)COc3ccc(CC)cc3)cc2)CC1,10.9
11,COC(=O)c1[nH]c2ccc(Br)cc2c1NC(=O)CN1CCN(C2CCCCC2)CC1,-85.1
12,O=[N+]([O-])c1ccccc1/C=C/C=N/N1CCCCC1,13
13,O=C(CN1CCN(C(=O)N2CCCCC2)CC1)Nc1ccc(F)cc1,-76.5
14,N#Cc1ccccc1OCC(=O)OCC(=O)c1c[nH]c2ccccc12,7.92
15,Br.O=C(CN1C2=NCCN2c2ccccc21)c1ccc(Br)s1,-0.685
16,Cc1ccc(OCC(O)CN2CCN(c3ccc(C)cc3)CC2)cc1 (stereo not drawn),-3.83
17,O=C(C[n+]1cn(C(F)F)c2ccccc21)c1ccc(Br)cc1.[Br-],3.52
18,COc1ccc(C(=O)C2CN(C)CC2c2ccc(Cl)cc2)cc1 (stereo not drawn),-18.3
19,Cc1sc(NC(=O)c2ccccc2F)c(CN2CCCCC2)c1C,9.65
20,Brc1cccc(CNc2nc3ccccc3n2CCN2CCOCC2)c1,-56.7
21,COc1cccc(C(=O)Nc2cccc(-c3nc4ncccc4o3)c2C)c1,12.6

row,Structure (SMILES),"hERG current change (%, negative = inhibition) at 1uM [%]"
1,CC(=O)c1ccccc1OCC(O)CN1CCN(CCN2C(=O)c3cccc4cccc(c34)C2=O)CC1 (stereo not drawn),-73.5
2,O=C(c1ccc(=O)[nH]c1)N1CCN(S(=O)(=O)c2ccc3ccccc3c2)CC1,6.52
3,COc1ccc(Cl)cc1NC(=O)C(C)N1CCN(C/C=C/c2ccccc2)CC1.O=C(O)C(=O)O (stereo not drawn),-14.3
4,Cc1ccc(NC(=O)c2cc(C)on2)cc1,6.42
5,Fc1ccccc1CNc1ccc(Cl)c(Cl)c1,11.7
6,CCCN(C(=O)CSc1nnc2ccccn12)C1CCS(=O)(=O)C1 (stereo not drawn),10.4
7,COc1ccccc1C(=O)Nc1ccnn1C1CCN(C(=O)C(C)(C)C)CC1,-6.95
8,O=C(O)c1ccc(CSc2nnnn2-c2ccc(F)cc2)cc1,6.99
9,O=C(CSc1ccc2nnc(-c3ccccn3)n2n1)N1CCN(c2ccccc2)CC1,-89.9
10,CN(C)C(=O)Oc1ccc(OC(=O)c2ccccc2)cc1,10.4
11,Cl.OC(COCc1ccccc1)CN1CCCC1 (stereo not drawn),1.21
12,CCC(NS(=O)(=O)c1cccs1)c1ccc(C)cc1 (stereo not drawn),8.69
13,CCCN1C2CCCC1CC(NC(=S)Nc1cc(C)ccc1C)C2 (stereo not drawn),8.55
14,Cc1ccc(-c2csc(N3CCC(NS(=O)(=O)c4ccc5c(c4)OCCO5)CC3)n2)cc1,9.83
15,O=C(NC1CC1)c1ccc2snnc2c1,6.14
16,Cc1cc(C)c2cc(CN(CCN3CCCC3)C(=O)Nc3ccc(F)cc3)c(=O)[nH]c2c1,-57.9
17,COc1ccccc1NC(=O)N1CCCC1C(=O)Nc1ccc2c(c1)OCO2 (stereo not drawn),2.76
18,Cc1ccc(-c2nc(Nc3cccc(C)c3)sc2CC(=O)O)cc1,9.35
19,COc1cc(C(CCN2CCCC2)c2c(OC)cc(OC)c3c(-c4ccccc4)cc(=O)oc23)cc(OC)c1OC (stereo not drawn),-10.9
20,Cc1ccc2occ(/C=C/C(=O)O)c(=O)c2c1,9.03
21,CN(C)C1=NC[C@H](Cc2ccccc2)N1CCC1CCCC1,-19.7

row,Structure (SMILES),"hERG current change (%, negative = inhibition) at 1uM [%]"
1,COc1cccc(CC2(CO)CCCN(Cc3c(C)cc(C)cc3-n3cccn3)C2)c1 (stereo not drawn),-93.1
2,COc1ccc(C(=O)C2CCCN(C3CSCCSC3)C2)c(OC)c1 (stereo not drawn),-4.62
3,COc1ccc(/C(C)=N/N=C2/NC(=O)CC(C(=O)O)S2)cc1 (stereo not drawn),5.89
4,O=C(c1cncc(Br)c1)N1CCN(c2ccc(N3CCOCC3)nn2)CC1,9.87
5,COc1ccc(N2C(=O)CC(NCCNc3ccc([N+](=O)[O-])cn3)C2=O)cc1 (stereo not drawn),-13.7
6,N#CNC(N)=Nc1cccc(Cl)c1,16.4
7,CCN1CCN(c2ccc(S(=O)(=O)N3CCOCC3)cc2NC(=O)/C=C/c2ccc(C)cc2)CC1,-4.67
8,N#Cc1nc(COc2cccc(Cl)c2)oc1NCc1ccncc1,-53.8
9,CCCc1nc2c(o1)CC(CC(C)SCC)CC2=O (stereo not drawn),-11.3
10,COc1ccc(C2c3ccc4ccccc4c3Oc3ncn(CCCN(C)C)c(=N)c32)cc1 (stereo not drawn),-29
11,COc1cccc(-c2cccc(NC(=O)C3CCN(C4CCOCC4)CC3)c2)c1,-14.6
12,OC1CCCN(CC(O)COC(c2ccccc2)c2ccccc2)C1 (stereo not drawn),1.02
13,N#Cc1cc2c(=O)n3ccccc3nc2n(Cc2cccnc2)c1=O,2.54
14,CCOC(=O)CSc1nc2c(c(=O)[nH]c(=O)n2C)n1C/C=C(/C)Cl,-7.88
15,CCCCNC(=S)Nc1ccc2nc3n(c(=O)c2c1)CCCCC3,-24.7
16,COc1ccc(/C=N/NC(=O)c2ccc(C)cc2)cc1CN1CCN(c2ccc(F)cc2)CC1,-27
17,C=CCn1c(O)c(C(C)=NCCN2CCN(C(=S)NC)CC2)c(=O)[nH]c1=O,4.36
18,NC(=O)NC(c1ccc(Cl)cc1)c1ccccc1Cl (stereo not drawn),7.43
19,COc1ccc(CC2(CO)CCN(Cc3cnn(-c4ccccc4OC)c3)CC2)cc1,-48.4
20,COc1ccc(-c2[nH]ncc2CN2CCC(OCc3cccnc3)CC2)c(F)c1,-10.6
21,N#CCCN=C(NS(=O)(=O)c1ccccc1)c1ccccc1,2.49

row,Structure (SMILES),"hERG current change (%, negative = inhibition) at 1uM [%]"
1,CCN1CCCC1CNc1ncnc2c1[nH]c1ccc(F)cc12 (stereo not drawn),-81.4
2,COCCCn1c(=NC(=O)c2ccncc2)c(C#N)cc2c(=O)n3cccc(C)c3nc21,-53.3
3,Cc1[nH]c2ccccc2c1C(=O)/C=C/c1ccccc1Cl,14.6
4,CCOC(=O)c1sc2nc(C)nc(NCc3ccccc3)c2c1C,16.7
5,CCOC(=O)N1CCC(N2CCCC(C(=O)c3cccc(OC(C)C)c3)C2)CC1 (stereo not drawn),-61.3
6,CCN(CC)CCSc1nnc2c3cc(C)ccc3n(Cc3ccccc3)c2n1,-81.6
7,COc1ccc(-c2csc(N(CCCN(C)C)C(=O)c3ccccc3C)n2)cc1.Cl,-2.13
8,Cc1ccc(NC(=O)CSc2nnc(Cn3cnc4ccccc43)o2)c(C)c1,20.5
9,CN(Cc1ccccc1)C(=O)c1nn2cccnc2c1Cl,13.2
10,O=C(CCn1c(=O)[nH]c2ccccc2c1=O)NCCCN1CCN(c2cccc(Cl)c2)CC1,-30
11,O=C(CN1CCN(Cc2ccccc2)CC1)N=Nc1c(O)[nH]c2ccccc12,-37.6
12,COc1ccc(C2=NS(=O)(=O)N(C)C(C(=O)N3CCC(C(N)=O)CC3)=C2)cc1,-8.49
13,CCc1ccc(-c2nc(CN3CCC(C(=O)NCCN(CC)c4ccccc4)CC3)c(C)o2)cc1,-15.6
14,CC(C)OC(=O)Cc1ccccc1,10.3
15,CCSc1nnc(NC(=O)Nc2cccc(C)c2)s1,12.2
16,CNc1nc(CC(C)=O)ns1,6.99
17,CCn1c(SCC(=O)NC2CCS(=O)(=O)C2)nnc1-c1ccccc1 (stereo not drawn),6.72
18,CC12CCC(=O)N1C(C(=O)OCC(=O)Nc1cccc(S(=O)(=O)N3CCCCCC3)c1)CS2 (stereo not drawn),-51.9
19,CS(=O)(=O)N(Cc1ccco1)CC(O)Cn1c2ccccc2c2ccccc21 (stereo not drawn),15
20,CCN(C(=O)COC(=O)CNC(=O)c1ccc(F)cc1)C1CCS(=O)(=O)C1 (stereo not drawn),9.62
21,CN(CC(=O)Nc1ccc(F)cc1)C(=O)Cn1nnc(-c2ccccc2)n1,7.23
